Laboratory results as given in ChEMBL document CHEMBL4513216, “Probing the Open Global Health Chemical Diversity Library for Multistage-Active Starting Points for Next-Generation Antimalarials” (ACS Infect Dis, 2020).
Among all 69,000 compounds or so, about 8,600 (12%) showed an effect of 50% or more. The sample holds strong results, similar compounds and a random draw of the others, so the mix is not that of the screen.

These compounds were tested on Plasmodium berghei (assay: Screen against P. berghei liver stage (PbLuc), transformed with Luciferase, at 10uM). Settings: tested at 10 uM.
Type: functional, HepG2

Question: Which INHIBITION does the source give for `CC(C)n1[nH]c(=O)c2c1NC(=O)CC2c1ccc(C#N)cc1` (centres undefined) here?
Answer: Its INHIBITION is -1.04%.

Question: Which INHIBITION does the source give for `O=C(Nc1nnc[nH]1)C(c1cccc(F)c1)N1CCOCC1` (centres undefined) here?
Answer: Its INHIBITION is 52.6%.

Question: With `CN(Cc1nc2c(cnn2C)c(=O)[nH]1)Cc1ccco1` as the compound, how does the INHIBITION read?
Answer: The INHIBITION was -5.07%.

Question: For `COc1ccc(-n2cc3[nH]c(=O)n(Cc4cccc(F)c4)n3c2=O)cc1`, which INHIBITION is on record?
Answer: The INHIBITION was -67%.

Question: For `Cc1cc2c(=O)n3c(nc2s1)CCN(C(=O)c1cn(C)nc1C)CC3`, which INHIBITION is on record?
Answer: The INHIBITION was 14.7%.

Question: For `CC(C)CS(=O)(=O)N1C[C@@H]2C[C@H](C(=O)Nc3cccnc3)[C@H](C1)O2`, which INHIBITION is on record?
Answer: Its INHIBITION is -10.3%.

Question: Which INHIBITION does the source give for `CCN(CCn1c(=O)oc2ccccc21)CC1CCOCC1` here?
Answer: The INHIBITION was 64.9%.

Question: Which INHIBITION does the source give for `CCNC(=O)N1CCC(Cc2cccc(C(N)=O)c2)C1` (centres undefined) here?
Answer: The INHIBITION was 10.7%.

Question: For `N#CCCN(CCC#N)C(=O)c1ccc(OCC2CC2)cc1`, which INHIBITION is on record?
Answer: Its INHIBITION is -77.9%.

Question: For `O=C1COC2(CCN(Cc3cccs3)CC2)CN1c1cncnc1`, which INHIBITION is on record?
Answer: The INHIBITION was 67%.

Question: For `Cc1ccc(OCCN(C)C(=O)NC(C)c2nncn2C)cc1` (centres undefined), which INHIBITION is on record?
Answer: Its INHIBITION is 21.5%.

Question: Which INHIBITION does the source give for `CS(=O)(=O)NCC1OCCc2cn(CC3CC3)nc21` (centres undefined) here?
Answer: The INHIBITION was 44.2%.

Question: Which INHIBITION does the source give for `CC(C)n1ccnc1CN1C(=O)OC[C@@H]1c1ccccc1` here?
Answer: Its INHIBITION is 42.6%.

Question: For `Cc1cc(C)c(CNC(=O)N2CCN(c3ccccn3)CC2)c(=O)[nH]1`, which INHIBITION is on record?
Answer: The INHIBITION was 9.4%.

Question: How did the INHIBITION turn out when `COc1cccc(OCC(=O)N(C)c2cccnc2)c1` was run?
Answer: Its INHIBITION is 53.7%.

Question: How did the INHIBITION turn out when `CN(C)[C@@H]1CCN(C(=O)c2ccsc2)[C@H]1Cc1cnn(C)c1` was run?
Answer: Its INHIBITION is 48.3%.

Question: `CNC(=O)N1CC[C@@H]2CN(Cc3cccc(Cl)c3)S(=O)(=O)[C@@H]2CC1` was tested. Which INHIBITION did it give?
Answer: Its INHIBITION is -2.17%.

Question: For `CC(CNC(=O)c1ccncc1F)Oc1ccc(F)cc1` (centres undefined), which INHIBITION is on record?
Answer: The INHIBITION was 28.2%.

Question: Which INHIBITION does the source give for `CC(C)[C@@H]1CN(c2ccc(C(F)(F)F)cn2)C[C@H]1NS(C)(=O)=O` here?
Answer: Its INHIBITION is 26.4%.

Question: For `O=C1CN(C(=O)C2CN(c3cccc(F)c3)CCO2)CCN1` (centres undefined), which INHIBITION is on record?
Answer: The INHIBITION was 13.35%.

Question: `O=C(Cn1cccn1)NCC(c1cccs1)N1CCCC1` (centres undefined) was tested. Which INHIBITION did it give?
Answer: The INHIBITION was 28%.

Question: With `O=C(c1cnc(OCC(F)(F)F)c(Cl)c1)N1CCc2ccc(O)cc2C1` as the compound, how does the INHIBITION read?
Answer: Its INHIBITION is 70.9%.

Question: For `COc1cc(N2CCCC(c3nccn3CCN(C)C)C2)nc(N)n1` (centres undefined), which INHIBITION is on record?
Answer: The INHIBITION was -40.3%.

Question: `CCN1CC2(CCN(CCOc3ccc(F)cc3)CC2)CC1=O` was tested. Which INHIBITION did it give?
Answer: The INHIBITION was 0.868%.

Question: For `CCOC(=O)c1ccc(NC(=O)c2c(O)nc3c(c2O)CCCC3)cc1`, which INHIBITION is on record?
Answer: Its INHIBITION is 27.5%.

Question: Which INHIBITION does the source give for `Cc1oc(C)c(C(=O)N2CCN(Cc3cscn3)CC2)c1C` here?
Answer: Its INHIBITION is -63.3%.

Question: Which INHIBITION does the source give for `CCN(CC)C(CNC(=O)c1ccc(-n2cncn2)cc1)c1ccsc1` (centres undefined) here?
Answer: Its INHIBITION is -2.46%.

Question: With `CCOCC1CCN(C(=O)c2sc(C)cc2OC(F)F)CC1` as the compound, how does the INHIBITION read?
Answer: Its INHIBITION is 0.325%.

Question: Which INHIBITION does the source give for `CCCn1nc2c(cc1=O)CN(CC(=O)Nc1ccncc1)CC2` here?
Answer: The INHIBITION was 40.3%.

Question: For `CC(C)Oc1ccc(CN2CCCC(N3CCCC3)C2)cc1CO` (centres undefined), which INHIBITION is on record?
Answer: Its INHIBITION is 20%.

Question: With `Cc1nc(C)n(CC2CN(CCOc3cccc(F)c3)CCO2)n1` (centres undefined) as the compound, how does the INHIBITION read?
Answer: Its INHIBITION is -21.7%.

Question: `COc1cc(CN2CCC(NC(=O)c3cccn3C)C2)cc(OC)c1` (centres undefined) was tested. Which INHIBITION did it give?
Answer: Its INHIBITION is 44.9%.

Question: `CCOC(=O)c1sc2ccsc2c1CN` was tested. Which INHIBITION did it give?
Answer: Its INHIBITION is 0.938%.

Question: `Cc1cn[nH]c1C1COCCN1C(=O)c1ccc2c(c1)CCCC2` (centres undefined) was tested. Which INHIBITION did it give?
Answer: The INHIBITION was -6.88%.

Question: With `N#Cc1cccc(CN2C[C@H](OCC3CCOCC3)[C@H]3COC[C@H]32)c1` as the compound, how does the INHIBITION read?
Answer: Its INHIBITION is 19.5%.

Question: How did the INHIBITION turn out when `O=C(NCCC1=CCCCC1)Nc1cc(C(F)(F)F)c[nH]c1=O` was run?
Answer: The INHIBITION was 7.27%.

Question: With `CC(NC(=O)CNCCn1cccn1)c1ccc2c(c1)OCCO2` (centres undefined) as the compound, how does the INHIBITION read?
Answer: Its INHIBITION is 24.8%.

Question: For `CCOc1ccc2[nH]c(=O)c(CN3CCN(S(N)(=O)=O)CC3)cc2c1`, which INHIBITION is on record?
Answer: Its INHIBITION is 94.3%.

Question: For `CN1CCC(N[C@@H]2CO[C@H](CNC(=O)Nc3ccccc3)[C@H]2O)CC1`, which INHIBITION is on record?
Answer: The INHIBITION was 60.1%.

Question: For `O=C(Cc1cccnc1)N1CCC2(CCN(C3CCOC3)CC2)C1` (centres undefined), which INHIBITION is on record?
Answer: Its INHIBITION is -1.83%.

Question: Which INHIBITION does the source give for `O=c1[nH]c2cn(-c3cccc(Cl)c3)c(=O)n2n1Cc1cccc(F)c1` here?
Answer: The INHIBITION was 34%.

Question: `Cc1cc(F)c(S(=O)(=O)NCC(C)(C)N)cc1F` was tested. Which INHIBITION did it give?
Answer: Its INHIBITION is 37.6%.

Question: With `O=C1CCCN1Cc1nnc2n1CCN(Cc1ccoc1)CC2` as the compound, how does the INHIBITION read?
Answer: The INHIBITION was 33.2%.

Question: For `Cc1ccc2c(n1)N(C)CCN(C(=O)NC1CC1)C2`, which INHIBITION is on record?
Answer: Its INHIBITION is 1.28%.

Question: With `CCc1cccc(OCCn2cccc(C#N)c2=O)c1` as the compound, how does the INHIBITION read?
Answer: The INHIBITION was 68.3%.

Question: `NC(=O)NC(=O)C(c1ccccc1)N1CCN(Cc2ccsc2)CC1` (centres undefined) was tested. Which INHIBITION did it give?
Answer: Its INHIBITION is 4.52%.

Question: For `Cc1nc2ccccc2nc1NCc1cccc(OCC2CCCO2)c1` (centres undefined), which INHIBITION is on record?
Answer: The INHIBITION was 83.9%.

Question: How did the INHIBITION turn out when `CS(=O)(=O)N1CCOCC12CCN(c1nncs1)CC2` was run?
Answer: The INHIBITION was 26.5%.

Question: Which INHIBITION does the source give for `Cc1cnn(CC(C)NCc2ccc(OCC(N)=O)cc2)c1` (centres undefined) here?
Answer: The INHIBITION was 58.5%.

Question: For `O=C(NCCCn1nc2ccccn2c1=O)Nc1ccc(F)cc1F`, which INHIBITION is on record?
Answer: Its INHIBITION is -17%.

Question: How did the INHIBITION turn out when `Cc1cccc(CNC(=O)CC2CCN(Cc3ccccn3)CC2)n1` was run?
Answer: Its INHIBITION is 18.3%.

Question: Which INHIBITION does the source give for `Cc1nc(CN2CCC3(CC2)CCN(C(=O)c2cscn2)C3)cs1` here?
Answer: The INHIBITION was 75.4%.

Question: With `CNC(=O)Cc1ccc(-n2ccnc2-c2cccc(C(=O)O)c2)cc1` as the compound, how does the INHIBITION read?
Answer: Its INHIBITION is 15.6%.

Question: For `CCNC(=O)c1ccc(NC2CCOC3(CCCC3)C2)nn1` (centres undefined), which INHIBITION is on record?
Answer: Its INHIBITION is 24.6%.
